# Experimental data reported in publication PMC7862700, “An all-to-all approach to the identification of sequence-specific readers for epigenetic DNA modifications on cytosine”.
# Tests used:
# Experiment in all cases: DAPPL (digital affinity profiling via proximity ligation, sequencing); 10 mM Tris-HCl pH 7.5, 50 mM NaCl, 1 mM DTT, 4% glycerol, room temperature, 30 min; GST-TFs on glutathione beads, 16-mer random dsDNA library, 0.1% formaldehyde crosslink after washing; high values mean tight binding
# FLI1 = biological target: T1, FLI1 (Homo sapiens, UniProt Q01543 1-452); conditions: protein: recombinant; tags: N-terminal GST; dsDNA, one strand shown
# T1 sequence: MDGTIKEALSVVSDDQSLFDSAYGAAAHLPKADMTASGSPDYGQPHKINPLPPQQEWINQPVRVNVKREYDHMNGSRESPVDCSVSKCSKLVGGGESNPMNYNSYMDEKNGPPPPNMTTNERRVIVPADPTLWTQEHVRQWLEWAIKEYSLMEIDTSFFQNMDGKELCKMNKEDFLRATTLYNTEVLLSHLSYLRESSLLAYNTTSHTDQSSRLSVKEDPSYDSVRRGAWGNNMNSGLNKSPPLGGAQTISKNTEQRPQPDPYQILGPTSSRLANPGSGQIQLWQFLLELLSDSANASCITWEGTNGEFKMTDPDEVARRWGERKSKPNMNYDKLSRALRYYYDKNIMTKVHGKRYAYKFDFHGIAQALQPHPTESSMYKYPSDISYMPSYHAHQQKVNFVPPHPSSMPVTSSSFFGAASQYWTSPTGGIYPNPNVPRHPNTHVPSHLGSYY
# Method in brief: (§1)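 Human transcription factors fused to GST were expressed in yeast, captured on glutathione beads, given DNA barcodes and pooled with a GST-only negative control. Pools were incubated with 200 nmole of a 16-mer random double-stranded DNA library in Tris/NaCl/DTT/glycerol buffer at room temperature for 30 min. They were then washed, crosslinked with 0.1% formaldehyde, proximity-ligated (BsaI/T4 ligase, 1 h, 37 °C), PCR-amplified and sequenced on an Illumina NextSeq500. Binding signal is each 6-mer's read frequency for a factor divided by its frequency for the GST control.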
# ELK1 = biological target: T2, ELK1 (Homo sapiens, UniProt P19419 1-428); conditions: protein: recombinant; tags: N-terminal GST; dsDNA, one strand shown
# T2 sequence: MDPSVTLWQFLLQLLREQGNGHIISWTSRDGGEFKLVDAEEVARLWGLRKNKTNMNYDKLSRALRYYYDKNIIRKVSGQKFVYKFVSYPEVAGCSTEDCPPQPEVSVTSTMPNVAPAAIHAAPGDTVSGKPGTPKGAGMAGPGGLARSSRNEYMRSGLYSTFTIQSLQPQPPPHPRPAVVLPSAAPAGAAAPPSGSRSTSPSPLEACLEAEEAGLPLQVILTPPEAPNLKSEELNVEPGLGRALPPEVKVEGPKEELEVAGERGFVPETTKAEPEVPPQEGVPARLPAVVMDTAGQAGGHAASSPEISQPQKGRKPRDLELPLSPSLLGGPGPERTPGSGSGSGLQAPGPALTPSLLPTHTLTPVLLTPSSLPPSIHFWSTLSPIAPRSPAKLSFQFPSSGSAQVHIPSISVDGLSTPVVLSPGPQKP
# Method in brief: as §1
# GABPA = biological target: T3, GABPA (Homo sapiens, UniProt Q06546 1-454); conditions: protein: recombinant; tags: N-terminal GST; dsDNA, one strand shown
# T3 sequence: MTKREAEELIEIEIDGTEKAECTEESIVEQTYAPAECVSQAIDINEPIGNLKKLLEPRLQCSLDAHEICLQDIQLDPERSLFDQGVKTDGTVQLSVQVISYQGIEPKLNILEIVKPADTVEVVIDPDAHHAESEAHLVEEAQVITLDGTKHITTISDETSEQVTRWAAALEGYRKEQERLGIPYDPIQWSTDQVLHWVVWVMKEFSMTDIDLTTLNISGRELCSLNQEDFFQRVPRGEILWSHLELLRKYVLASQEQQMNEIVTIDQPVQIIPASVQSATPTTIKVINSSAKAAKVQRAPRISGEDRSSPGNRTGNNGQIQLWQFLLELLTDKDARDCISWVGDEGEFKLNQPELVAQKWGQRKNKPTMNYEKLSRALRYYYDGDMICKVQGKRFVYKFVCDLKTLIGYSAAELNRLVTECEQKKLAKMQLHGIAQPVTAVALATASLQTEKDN
# Method in brief: as §1
# ERG = biological target: T4, ERG (Homo sapiens, UniProt P11308 1-479); conditions: protein: recombinant; tags: N-terminal GST; dsDNA, one strand shown
# T4 sequence: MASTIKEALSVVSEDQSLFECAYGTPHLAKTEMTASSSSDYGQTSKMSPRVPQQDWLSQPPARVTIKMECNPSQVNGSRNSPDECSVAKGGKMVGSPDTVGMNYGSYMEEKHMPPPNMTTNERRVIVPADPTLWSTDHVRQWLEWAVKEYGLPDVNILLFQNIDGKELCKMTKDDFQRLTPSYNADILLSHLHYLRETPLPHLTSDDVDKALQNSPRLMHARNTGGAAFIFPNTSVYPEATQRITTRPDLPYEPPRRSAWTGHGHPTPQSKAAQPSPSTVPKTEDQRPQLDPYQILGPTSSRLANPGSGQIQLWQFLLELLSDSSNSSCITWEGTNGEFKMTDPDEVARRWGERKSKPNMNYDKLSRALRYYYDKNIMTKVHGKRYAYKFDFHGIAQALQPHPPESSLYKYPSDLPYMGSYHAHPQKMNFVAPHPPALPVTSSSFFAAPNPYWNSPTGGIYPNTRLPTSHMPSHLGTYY
# Method in brief: as §1
# ELF1 = ELF1 (Homo sapiens, UniProt P32519 1-619); conditions: protein: recombinant; tags: N-terminal GST; dsDNA, one strand shown
# Method in brief: as §1
# EHF = biological target: T5, EHF (Homo sapiens, UniProt Q9NZC4 1-300); conditions: protein: recombinant; tags: N-terminal GST; dsDNA, one strand shown
# T5 sequence: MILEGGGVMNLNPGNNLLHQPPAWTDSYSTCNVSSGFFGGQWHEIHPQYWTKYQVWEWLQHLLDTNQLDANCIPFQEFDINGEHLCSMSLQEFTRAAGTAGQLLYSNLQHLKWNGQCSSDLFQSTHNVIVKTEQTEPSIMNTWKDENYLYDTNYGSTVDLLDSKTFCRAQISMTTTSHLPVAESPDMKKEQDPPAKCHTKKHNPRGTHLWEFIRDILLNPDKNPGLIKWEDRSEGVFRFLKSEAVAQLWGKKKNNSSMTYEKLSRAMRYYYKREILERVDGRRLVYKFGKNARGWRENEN
# Method in brief: as §1
# SPI1 = SPI1 (Homo sapiens, UniProt P17947 1-270); conditions: protein: recombinant; tags: N-terminal GST; dsDNA, one strand shown
# Method in brief: as §1
# SPIB = SPIB (Homo sapiens, UniProt Q01892 1-262); conditions: protein: recombinant; tags: N-terminal GST; dsDNA, one strand shown
# Method in brief: as §1
# ELK3 = biological target: T6, ELK3 (Homo sapiens, UniProt P41970 1-407); conditions: protein: recombinant; tags: N-terminal GST; dsDNA, one strand shown
# T6 sequence: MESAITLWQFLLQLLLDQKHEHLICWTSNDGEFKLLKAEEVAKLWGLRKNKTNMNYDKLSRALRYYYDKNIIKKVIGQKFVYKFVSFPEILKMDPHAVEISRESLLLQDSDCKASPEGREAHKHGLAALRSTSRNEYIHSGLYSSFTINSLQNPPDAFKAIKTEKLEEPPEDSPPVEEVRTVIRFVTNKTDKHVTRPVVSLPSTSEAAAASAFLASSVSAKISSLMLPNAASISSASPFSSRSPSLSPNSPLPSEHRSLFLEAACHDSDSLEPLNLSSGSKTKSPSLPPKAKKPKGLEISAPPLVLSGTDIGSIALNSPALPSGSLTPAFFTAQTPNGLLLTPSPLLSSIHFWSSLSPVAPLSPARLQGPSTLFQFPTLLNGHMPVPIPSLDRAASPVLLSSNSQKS
# Method in brief: as §1
# FEV = biological target: T7, FEV (Homo sapiens, UniProt Q99581 1-238); conditions: protein: recombinant; tags: N-terminal GST; dsDNA, one strand shown
# T7 sequence: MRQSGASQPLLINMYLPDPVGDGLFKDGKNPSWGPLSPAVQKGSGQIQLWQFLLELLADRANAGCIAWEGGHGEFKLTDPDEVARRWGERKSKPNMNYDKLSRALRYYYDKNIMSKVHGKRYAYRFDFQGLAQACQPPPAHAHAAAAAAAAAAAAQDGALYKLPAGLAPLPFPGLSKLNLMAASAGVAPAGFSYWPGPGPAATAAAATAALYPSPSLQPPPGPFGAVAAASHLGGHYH
# Method in brief: as §1
# ETV5 = ETV5 (Homo sapiens, UniProt P41161 1-510); conditions: protein: recombinant; tags: N-terminal GST; dsDNA, one strand shown
# Method in brief: as §1
# HSF1 = HSF1 (Homo sapiens, UniProt Q00613 1-529); conditions: protein: recombinant; tags: N-terminal GST; chain copies: 3; dsDNA, one strand shown
# Method in brief: as §1
# SPIC = biological target: T8, SPIC (Homo sapiens, UniProt Q8N5J4 1-248); conditions: protein: recombinant; tags: N-terminal GST; dsDNA, one strand shown
# T8 sequence: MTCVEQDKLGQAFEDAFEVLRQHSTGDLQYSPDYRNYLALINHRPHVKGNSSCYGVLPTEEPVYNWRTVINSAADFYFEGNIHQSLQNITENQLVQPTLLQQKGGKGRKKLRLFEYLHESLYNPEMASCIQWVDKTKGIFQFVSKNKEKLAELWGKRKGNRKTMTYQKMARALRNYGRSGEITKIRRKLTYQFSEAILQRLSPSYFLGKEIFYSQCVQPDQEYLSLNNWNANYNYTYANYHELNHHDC
# Method in brief: as §1
# ELF4 = ELF4 (Homo sapiens, UniProt Q99607 1-663); conditions: protein: recombinant; tags: N-terminal GST; dsDNA, one strand shown
# Method in brief: as §1
# ELK4 = biological target: T9, ELK4 (Homo sapiens, UniProt P28324-2 1-405); conditions: protein: recombinant; tags: N-terminal GST; dsDNA, one strand shown
# T9 sequence: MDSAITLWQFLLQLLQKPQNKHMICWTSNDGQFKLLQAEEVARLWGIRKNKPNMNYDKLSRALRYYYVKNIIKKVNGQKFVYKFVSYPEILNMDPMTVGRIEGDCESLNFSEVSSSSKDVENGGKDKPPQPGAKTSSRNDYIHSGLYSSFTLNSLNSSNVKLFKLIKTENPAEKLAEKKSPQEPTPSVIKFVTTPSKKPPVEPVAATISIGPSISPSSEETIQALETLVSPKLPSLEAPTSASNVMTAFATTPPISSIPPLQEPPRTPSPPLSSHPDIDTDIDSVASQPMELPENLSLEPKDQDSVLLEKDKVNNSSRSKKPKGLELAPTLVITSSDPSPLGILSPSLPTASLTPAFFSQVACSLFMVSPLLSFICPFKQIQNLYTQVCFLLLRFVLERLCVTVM
# Method in brief: as §1
# ETV2 = biological target: T10, ETV2 (Homo sapiens, UniProt O00321 1-342); conditions: protein: recombinant; tags: N-terminal GST; dsDNA, one strand shown
# T10 sequence: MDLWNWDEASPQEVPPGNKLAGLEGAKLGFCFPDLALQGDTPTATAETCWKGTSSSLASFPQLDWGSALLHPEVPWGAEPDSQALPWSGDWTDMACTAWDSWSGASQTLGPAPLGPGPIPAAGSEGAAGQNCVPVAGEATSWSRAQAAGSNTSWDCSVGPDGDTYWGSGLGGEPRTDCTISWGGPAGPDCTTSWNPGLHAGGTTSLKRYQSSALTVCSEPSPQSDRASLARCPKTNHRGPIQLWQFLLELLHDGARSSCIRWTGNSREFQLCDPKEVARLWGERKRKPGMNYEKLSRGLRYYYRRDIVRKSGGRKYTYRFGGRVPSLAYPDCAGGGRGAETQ
# Method in brief: as §1
# ELF3 = biological target: T11, ELF3 (Homo sapiens, UniProt P78545 1-371); conditions: protein: recombinant; tags: N-terminal GST; dsDNA, one strand shown
# T11 sequence: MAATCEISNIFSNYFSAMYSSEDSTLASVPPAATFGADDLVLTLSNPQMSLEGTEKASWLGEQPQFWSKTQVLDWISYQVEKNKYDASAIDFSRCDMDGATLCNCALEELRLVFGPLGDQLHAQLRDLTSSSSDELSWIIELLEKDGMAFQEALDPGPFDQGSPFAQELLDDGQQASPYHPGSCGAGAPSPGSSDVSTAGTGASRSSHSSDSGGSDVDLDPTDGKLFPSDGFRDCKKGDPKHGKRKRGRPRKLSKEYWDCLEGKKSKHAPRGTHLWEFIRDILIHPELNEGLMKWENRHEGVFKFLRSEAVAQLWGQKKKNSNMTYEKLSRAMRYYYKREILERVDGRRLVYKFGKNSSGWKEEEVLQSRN
# Method in brief: as §1
# CRX = CRX (Homo sapiens, UniProt O43186 1-299); conditions: protein: recombinant; tags: N-terminal GST; dsDNA, one strand shown
# Method in brief: as §1
# ETV1 = ETV1 (Homo sapiens, UniProt P50549 1-477); conditions: protein: recombinant; tags: N-terminal GST; dsDNA, one strand shown
# Method in brief: as §1
# SPIB, sequence (Q01892 whole entry): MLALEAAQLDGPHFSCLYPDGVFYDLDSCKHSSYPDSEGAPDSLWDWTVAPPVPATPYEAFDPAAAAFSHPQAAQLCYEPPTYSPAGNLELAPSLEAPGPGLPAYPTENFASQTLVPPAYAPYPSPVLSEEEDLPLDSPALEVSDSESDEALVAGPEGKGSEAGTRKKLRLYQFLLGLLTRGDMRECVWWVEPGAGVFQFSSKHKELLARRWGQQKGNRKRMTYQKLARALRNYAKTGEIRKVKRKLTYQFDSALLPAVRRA
# ELF4, sequence (Q99607 whole entry): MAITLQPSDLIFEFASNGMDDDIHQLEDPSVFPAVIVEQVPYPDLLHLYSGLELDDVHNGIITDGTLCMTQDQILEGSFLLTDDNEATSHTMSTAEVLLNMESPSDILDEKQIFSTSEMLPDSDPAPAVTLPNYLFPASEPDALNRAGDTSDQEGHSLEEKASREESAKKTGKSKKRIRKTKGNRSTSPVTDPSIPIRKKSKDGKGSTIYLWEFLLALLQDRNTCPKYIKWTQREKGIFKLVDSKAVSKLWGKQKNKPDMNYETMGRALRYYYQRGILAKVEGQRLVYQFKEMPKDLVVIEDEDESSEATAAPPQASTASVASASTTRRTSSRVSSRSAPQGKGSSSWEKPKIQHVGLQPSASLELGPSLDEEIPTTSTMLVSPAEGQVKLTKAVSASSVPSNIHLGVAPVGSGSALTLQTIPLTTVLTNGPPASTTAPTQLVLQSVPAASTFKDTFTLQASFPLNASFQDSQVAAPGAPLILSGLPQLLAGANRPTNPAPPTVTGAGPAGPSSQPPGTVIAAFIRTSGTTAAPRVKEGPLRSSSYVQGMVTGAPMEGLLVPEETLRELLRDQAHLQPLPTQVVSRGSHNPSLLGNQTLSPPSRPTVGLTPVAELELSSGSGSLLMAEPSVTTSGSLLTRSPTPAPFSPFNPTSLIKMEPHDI
# ETV1, sequence (P50549 whole entry): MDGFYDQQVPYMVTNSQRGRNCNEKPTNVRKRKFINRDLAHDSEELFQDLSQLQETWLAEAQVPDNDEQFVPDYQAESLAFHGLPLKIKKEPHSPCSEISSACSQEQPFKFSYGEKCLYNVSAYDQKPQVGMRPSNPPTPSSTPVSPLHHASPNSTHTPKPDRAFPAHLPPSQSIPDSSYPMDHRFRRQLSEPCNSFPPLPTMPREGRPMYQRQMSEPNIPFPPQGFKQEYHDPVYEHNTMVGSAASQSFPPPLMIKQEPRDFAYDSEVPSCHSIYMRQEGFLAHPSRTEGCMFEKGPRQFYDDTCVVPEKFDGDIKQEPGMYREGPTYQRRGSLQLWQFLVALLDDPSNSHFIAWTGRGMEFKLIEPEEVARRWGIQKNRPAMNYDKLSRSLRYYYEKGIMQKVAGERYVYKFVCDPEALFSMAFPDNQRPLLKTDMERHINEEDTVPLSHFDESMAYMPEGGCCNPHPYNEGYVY
# HSF1, sequence (Q00613 whole entry): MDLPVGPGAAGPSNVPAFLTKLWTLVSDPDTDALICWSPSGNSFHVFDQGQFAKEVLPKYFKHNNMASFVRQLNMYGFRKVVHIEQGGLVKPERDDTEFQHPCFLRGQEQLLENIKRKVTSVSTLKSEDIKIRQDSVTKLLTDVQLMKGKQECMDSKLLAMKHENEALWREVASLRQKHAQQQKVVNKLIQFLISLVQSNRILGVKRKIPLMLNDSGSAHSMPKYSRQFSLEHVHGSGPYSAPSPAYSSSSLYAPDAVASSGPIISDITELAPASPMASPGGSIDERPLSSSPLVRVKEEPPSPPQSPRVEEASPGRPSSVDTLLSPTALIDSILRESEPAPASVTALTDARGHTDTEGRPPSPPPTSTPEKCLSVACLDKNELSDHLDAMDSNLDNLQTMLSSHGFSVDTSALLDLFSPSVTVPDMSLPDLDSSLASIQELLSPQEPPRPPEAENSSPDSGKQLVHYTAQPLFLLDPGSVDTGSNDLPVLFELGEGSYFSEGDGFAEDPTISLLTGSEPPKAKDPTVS
# ETV5, sequence (P41161 whole entry): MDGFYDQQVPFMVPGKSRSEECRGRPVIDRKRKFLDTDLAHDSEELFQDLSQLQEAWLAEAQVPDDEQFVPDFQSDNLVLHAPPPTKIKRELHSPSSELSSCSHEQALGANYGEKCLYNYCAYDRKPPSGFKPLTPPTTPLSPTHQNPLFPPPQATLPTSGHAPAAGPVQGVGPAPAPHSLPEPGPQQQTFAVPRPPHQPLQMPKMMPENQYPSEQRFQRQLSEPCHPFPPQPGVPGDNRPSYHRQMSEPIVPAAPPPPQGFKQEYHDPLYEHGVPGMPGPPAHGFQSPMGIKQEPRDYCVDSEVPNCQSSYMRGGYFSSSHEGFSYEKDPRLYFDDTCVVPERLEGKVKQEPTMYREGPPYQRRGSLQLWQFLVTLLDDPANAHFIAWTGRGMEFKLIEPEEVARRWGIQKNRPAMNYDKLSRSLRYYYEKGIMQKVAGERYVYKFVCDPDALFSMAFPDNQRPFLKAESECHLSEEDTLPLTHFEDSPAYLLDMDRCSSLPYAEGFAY
# ELF1, sequence (P32519 whole entry): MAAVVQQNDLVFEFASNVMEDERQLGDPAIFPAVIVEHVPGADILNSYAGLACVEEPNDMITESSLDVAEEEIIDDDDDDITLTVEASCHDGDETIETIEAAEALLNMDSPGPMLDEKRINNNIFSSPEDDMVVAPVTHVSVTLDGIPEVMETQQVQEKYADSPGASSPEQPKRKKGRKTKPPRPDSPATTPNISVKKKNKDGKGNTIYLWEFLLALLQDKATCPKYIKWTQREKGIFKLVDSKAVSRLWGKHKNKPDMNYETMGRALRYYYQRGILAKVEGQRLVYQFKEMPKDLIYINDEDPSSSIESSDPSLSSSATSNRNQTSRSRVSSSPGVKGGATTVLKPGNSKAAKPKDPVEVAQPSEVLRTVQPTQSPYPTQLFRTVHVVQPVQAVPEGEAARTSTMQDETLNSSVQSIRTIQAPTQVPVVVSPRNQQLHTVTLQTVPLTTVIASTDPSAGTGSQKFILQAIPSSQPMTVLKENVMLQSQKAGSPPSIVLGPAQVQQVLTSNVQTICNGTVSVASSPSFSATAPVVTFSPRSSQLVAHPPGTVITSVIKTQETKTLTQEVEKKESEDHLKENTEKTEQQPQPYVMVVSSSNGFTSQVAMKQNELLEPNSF
# CRX, sequence (O43186 whole entry): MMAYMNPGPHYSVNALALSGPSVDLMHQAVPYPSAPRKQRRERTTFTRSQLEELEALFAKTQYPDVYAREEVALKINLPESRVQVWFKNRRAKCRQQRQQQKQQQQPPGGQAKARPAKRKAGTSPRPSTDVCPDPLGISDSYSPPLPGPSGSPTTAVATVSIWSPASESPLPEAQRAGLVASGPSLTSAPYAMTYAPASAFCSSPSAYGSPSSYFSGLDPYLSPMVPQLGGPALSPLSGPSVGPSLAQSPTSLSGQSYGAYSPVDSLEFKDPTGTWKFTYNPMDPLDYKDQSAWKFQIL
sequence,measurement,setting,value
ATGCTA,binding signal,FLI1,"1.21 fold enrichment (6-mer frequency, TF over GST control)"
same,binding signal,ELK1,"1.2 fold enrichment (6-mer frequency, TF over GST control)"
same,binding signal,GABPA,"1.25 fold enrichment (6-mer frequency, TF over GST control)"
same,binding signal,ERG,"1.27 fold enrichment (6-mer frequency, TF over GST control)"
same,binding signal,ELF1,"1.23 fold enrichment (6-mer frequency, TF over GST control)"
same,binding signal,EHF,"1.28 fold enrichment (6-mer frequency, TF over GST control)"
same,binding signal,SPI1,"1.22 fold enrichment (6-mer frequency, TF over GST control)"
same,binding signal,SPIB,"1.21 fold enrichment (6-mer frequency, TF over GST control)"
same,binding signal,ELK3,"1.37 fold enrichment (6-mer frequency, TF over GST control)"
same,binding signal,FEV,"1.32 fold enrichment (6-mer frequency, TF over GST control)"
same,binding signal,ETV5,"1.33 fold enrichment (6-mer frequency, TF over GST control)"
same,binding signal,HSF1,"1.46 fold enrichment (6-mer frequency, TF over GST control)"
same,binding signal,SPIC,"1.23 fold enrichment (6-mer frequency, TF over GST control)"
same,binding signal,ELF4,"1.3 fold enrichment (6-mer frequency, TF over GST control)"
same,binding signal,ELK4,"1.32 fold enrichment (6-mer frequency, TF over GST control)"
same,binding signal,ETV2,"1.43 fold enrichment (6-mer frequency, TF over GST control)"
same,binding signal,ELF3,"1.29 fold enrichment (6-mer frequency, TF over GST control)"
same,binding signal,CRX,"1.45 fold enrichment (6-mer frequency, TF over GST control)"
same,binding signal,ETV1,"1.31 fold enrichment (6-mer frequency, TF over GST control)"
